Among the data in PubChem BioAssay AID504848 (National Center for Advancing Translational Sciences (NCATS), 2011) are Potency values, retold here.

In all, about 2,300 compounds went through this assay and about 1,400 (61%) were called active. Roughly 29% stayed inconclusive and do not appear here. Calls come from the whole dose curve; as a rule, active = well fitted inhibition curve with a large enough effect; inconclusive = small, poorly fitted or top-dose-only effect, or effect the other way; inactive = no such curve, though single readings can be large or run the other way. So high a share suggests a set chosen from earlier hits. The list shows a part of the results.
Potency is the fitted concentration of half-maximal effect.

This test can be described thus: Confirmation screen for delayed death inhibitors of the malarial parasite plastid, 96 hour incubation. Note: nearly all actives have a fitted effect of over 60% in size. The conditions noted are these: P. falciparum luciferase growth in erythrocytes; series mostly up to 28.7 µM. The method, boiled down: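 Two-generation (96 h, 37 C) exposure of P. falciparum carrying an integrated firefly luciferase reporter in erythrocytes, 0.1% parasitemia and 2% hematocrit final, Albumax-supplemented RPMI. Luminescence decrease measures growth inhibition.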
As to `COc1ccc2cc3cc(C(=O)N(C)C4CCCCC4)oc3nc2c1`, the Potency was 10 µM (active).

`Cn1nnnc1Sc1ncnc2scc(-c3cccc(F)c3)c12`: the Potency was 6.31 µM (active).

On to `COc1ccccc1/C=C/C(=O)/C=C/c1ccccc1O`, for which the Potency is 1 µM (active).

With `COc1ccc(NC(=S)N(CCCN2CCCCCC2)Cc2cccs2)cc1`, the Potency is 11.2 µM (active).

For `Cc1oc2c(c1C(=O)N1CCOCC1)C(=O)c1ccccc1C2=O`, the Potency was 1.58 µM (active).

In the case of `COc1ccccc1-c1coc2cc(OC(=O)N3CCOCC3)ccc2c1=O`, the Potency entry is “inactive”.

On to `N#Cc1cc(Oc2cccc3cccnc23)c(-n2nnc3ccccc32)cc1C#N`, for which the Potency was 5.62 µM (active).

As to `CC(C)OCCCNc1ncnc2c1[nH]c1ccc(F)cc12`, the Potency is 4.47 µM (active).

Turning to `COc1ccc(Nc2cc(Cl)ccc2C(=O)O)cn1`, the Potency result is “inactive”.

As to `COC(=O)[C@@]1(Cc2ccc(F)cc2)[C@@H]2[C@@H](CC(=O)[C@H]2CC(=O)C(=O)N(C)C)CN1C(=O)c1ccccc1`, the Potency is 10 µM (active).

`CCOc1ccc(Cl)cc1C1=CC(=O)C[C@H](c2ccc(OC)cc2)C1`: the Potency was 12.6 µM (active).

For `COc1cc(NCc2ccc3nc(N)nc(N)c3c2C)cc(OC)c1OC`, the Potency was 0.199 µM (active).

On to `CC(=O)Oc1ccc(-c2csc(Nc3cccnc3)n2)cc1`, for which the Potency entry was “inactive”.

With `Cc1ccc(NC(=O)c2nnn(CC(=O)Nc3ccc4c(c3)OCO4)c2N)cc1C`, the Potency result is “inactive”.

As for `COc1ccc(N2CCN(CCCn3c(=S)[nH]c4ccccc4c3=O)CC2)cc1`, the Potency was 12.6 µM (active).

On to `O=C(/C=C/c1ccncc1)c1ccc(NC(=O)c2ccccc2F)cc1`, for which the Potency is 12.6 µM (active).

With `CCN1CCN(c2ccc(NC(=O)c3ccc([N+](=O)[O-])o3)cc2Cl)CC1`, the Potency was 7.94 µM (active).

As for `CCc1ccc(C(=O)NNc2ccc(C)c(Cl)c2)cc1`, the Potency entry was “inactive”.

As for `O=C(O)C1CC=CCC1C(=O)Nc1ccc(S(=O)(=O)N2CCCc3ccccc32)cc1` (stereo unspecified), the Potency result is “inactive”.

As for `COc1ccc(S(=O)(=O)Nc2cccc(-c3ccc(N4CCCCCC4)nn3)c2)c(OC)c1`, the Potency was 11.2 µM (active).

For `CCCSc1nc2c(cnn2-c2ccccc2)c(=O)[nH]1`, the Potency entry is “inactive”.

`Cc1cc(C)n2nc(C(=O)N/N=C/c3c4ccccc4cc4ccccc34)nc2n1`: the Potency was 4.47 µM (active).

As for `COc1ccc(-c2cc(-c3ccccc3)nc(SCC(=O)Nc3nccs3)c2C#N)cc1`, the Potency was 2 µM (active).

In the case of `O=C(N/N=C/c1cccn1-c1ccc([N+](=O)[O-])cc1)c1cccnc1`, the Potency was 11.2 µM (active).

Take `CCOc1ccc(-c2cc(C(=O)N/N=C(\C)c3cccnc3)c3ccccc3n2)c(OCC)c1`: the Potency is 14.1 µM (active).

Consider `O=C(O)c1ccccc1Nc1ccc([N+](=O)[O-])cc1`, for which the Potency entry is “inactive”.

With `Cc1nn(-c2ccccc2)c(N2CCCC2)c1/C=N/NC(=S)Nc1ccccc1F`, the Potency is 12.6 µM (active).

For `Cc1ccc(CN2CCC(CNS(=O)(=O)c3ccc(-c4ccc(=O)[nH]n4)s3)CC2)cc1`, the Potency is 5.01 µM (active).

With `CC(C)N(c1ccccc1)c1ccc(NC(=O)CCl)cc1`, the Potency is 2.51 µM (active).

`CCOC(=O)[C@H]1[C@H]2COc3cc(OC)ccc3[C@@H]2N2C(=O)N(c3ccc(Cl)cc3)C(=O)[C@@]12C`: the Potency result was “inactive”.

Turning to `Cc1ccc(-c2cc(NC(=O)CCl)n(-c3ccccc3)n2)cc1`, the Potency is 3.98 µM (active).

In the case of `N=C(N)c1ccc(/C=C/c2ccc(C(=N)N)cc2O)cc1`, the Potency was 0.251 µM (active).

Turning to `COc1ccc2c(C)c(CCC(=O)NC3CC3)c(=O)oc2c1C`, the Potency was 3.55 µM (active).

For the compound `COc1ccc(N2CCN(C3CCCN(Cc4ccc(F)cc4)C3)CC2)cc1` (stereo unspecified), the Potency was 14.1 µM (active).

As for `O=C(C[C@H]1C(=O)N(Cc2ccccc2)C[C@@H]1Cc1ccccc1)Nc1ccccc1`, the Potency is 11.2 µM (active).

Take `COc1ccc2c(C)cc(Sc3nnnn3-c3ccccc3)nc2c1`: the Potency is 15.8 µM (active).

`COc1ccccc1N1CCN(C(=O)c2noc(C(C)C)c2[N+](=O)[O-])CC1`: the Potency was 8.91 µM (active).

For `Nc1nc(SCC(=O)NCC2CCCO2)[nH]c(=O)c1NC(=O)c1ccc(F)c(F)c1` (stereo unspecified), the Potency was 7.94 µM (active).

As for `CCOc1ccccc1CNC(=O)c1cc2oc3ccccc3c2n1C`, the Potency was 12.6 µM (active).

On to `CCOc1cc(/C=C2\CN(CC)C/C(=C\c3ccc(O)c(OCC)c3)C2=O)ccc1O`, for which the Potency was 3.16 µM (active).

Consider `CN1C[C@@H]2C[C@H]1CN2c1cc2c(cc1F)c(=O)c(C(=O)O)cn2C1CC1`, for which the Potency is 2 µM (active).

For `CO[C@H]1OC2O[C@@]3(C)CC[C@H]4[C@H](C)CC[C@@H]([C@H]1C)[C@@]24OO3` (stereo partly specified), the Potency was 0.0631 µM (active).

For `O=C(Nc1ccccc1)N1CCC(O)(c2cccc(C(F)(F)F)c2)CC1`, the Potency is 12.6 µM (active).

For `N#Cc1cc(C(=O)c2cc(Cl)ccc2O)cn(-c2ccccc2)c1=O`, the Potency was 12.6 µM (active).

With `Cc1cc(C)c(NC(=O)c2cccc3c2C(=O)N(C2CCCCC2)C3)c(C)c1`, the Potency is 7.94 µM (active).

As to `COC(=O)Cc1ccc(NC(=O)C(c2ccccc2)c2ccccc2)cc1`, the Potency was 10 µM (active).

Regarding `CN(C)C1(CNC(=O)C2CCC(=O)N(Cc3ccc(Cl)cc3)C2)CCCCC1` (stereo unspecified), the Potency was 5.62 µM (active).

`Cc1ccccc1NC(=O)Cc1nnc(SCC(=O)NC2CCCCC2)n1C`: the Potency result was “inactive”.

As to `COc1ccc(CN2CCN(C(=O)c3ccc(CNS(=O)(=O)c4ccc(C)cc4)cc3)CC2)c(OC)c1OC`, the Potency is 11.2 µM (active).

Consider `CCn1c(SCC(=O)Nc2ccc(C)cc2)nc2sc3c(c2c1=O)CCN(C)C3`, for which the Potency is 0.708 µM (active).

Take `COc1ccc(-c2cc(-c3ccccc3)nc(SC(C)C(=O)O)c2C#N)cc1` (stereo unspecified): the Potency is 10 µM (active).

Take `O=C(CCc1ccccc1)NNC(=O)c1ccccn1`: the Potency was 6.31 µM (active).

Take `C=CCNC(=O)c1cnc2n(c1=O)CCS2`: the Potency result is “inactive”.

In the case of `CC(C)CN1C2CCCC1CC(NC(=S)NCc1ccco1)C2` (stereo unspecified), the Potency is 10 µM (active).

Regarding `O=C(c1cccs1)N1CCCN(c2ncnc3scc(-c4ccccc4)c23)CC1`, the Potency was 12.6 µM (active).

Turning to `COc1ccc(NC(=O)C#Cc2ccccc2)cc1`, the Potency was 7.94 µM (active).

As to `O=S(=O)(c1ccc(Cl)c(Cl)c1)c1snnc1-c1ccccc1`, the Potency was 7.94 µM (active).

As to `COc1ccc(C)cc1NC(=O)C1CCN(S(=O)(=O)c2ccc3c(c2)NC(=O)CO3)CC1`, the Potency was 7.94 µM (active).

Regarding `CCc1ccc(-c2cc(C)no2)cc1S(=O)(=O)NCc1ccco1`, the Potency was 12.6 µM (active).

As for `O=C(CCN1C(=O)/C(=C\c2ccc(F)cc2)SC1=S)Nc1ccccc1`, the Potency entry is “inactive”.

As to `CSc1ccc(C2c3[nH]c4ccccc4c3CCN2C(=O)c2ccnn2C)cc1` (stereo unspecified), the Potency is 3.98 µM (active).

With `Cc1nc([N+](=O)[O-])c(Br)n1CC(=O)c1ccc(Cl)cc1`, the Potency is 7.94 µM (active).

As to `Cc1ccc(-n2cc(CN3CCC(CO)(Cc4cccc(C(F)(F)F)c4)CC3)cn2)cc1`, the Potency is 7.94 µM (active).

On to `O=C(CCl)Nc1ccc2c(c1)OCO2`, for which the Potency is 2.51 µM (active).

On to `COc1cc(-c2ccc(NC(=O)NC3CC3)c(OC)c2)ccc1NC(=O)NC1CC1`, for which the Potency is 11.2 µM (active).

Turning to `Cc1ccc(S(=O)(=O)N2CCN(C(=O)c3cc(S(=O)(=O)N(C)C)ccc3N3CCCC3)CC2)c(C)c1`, the Potency was 8.91 µM (active).

For the compound `O=C(/C=C/c1ccncc1)c1ccc2c(c1)OCCO2`, the Potency was 12.6 µM (active).

For the compound `CCOC(=O)CSc1nc2sc3c(c2c(=O)n1C1CCCCC1)CCN(C)C3`, the Potency is 2 µM (active).

Take `NC(=O)CC(NC(=O)c1ccccc1)c1ccc(N2CCN(c3ccccc3)CC2)c([N+](=O)[O-])c1` (stereo unspecified): the Potency is 12.6 µM (active).

Turning to `CC(C)NS(=O)(=O)c1ccc(NC(=S)NC(=O)c2ccc(-c3ccccc3)cc2)cc1`, the Potency was 5.01 µM (active).

With `O=C(c1ccc(Cl)cc1)C(CN1CCCC1)c1ccccc1` (stereo unspecified), the Potency is 7.08 µM (active).

With `O=C(NC1CCCN(Cc2ccc(Cl)cc2)C1)c1cnc2ccccn2c1=O` (stereo unspecified), the Potency is 11.2 µM (active).

With `CC(C)(CNC(=O)/C=C/c1ccc(F)cc1)CNC(=O)/C=C/c1ccc(F)cc1`, the Potency is 8.91 µM (active).

With `COc1ccccc1CNC(=O)CN1C(=O)NC(c2ccccc2)(c2ccc(C)c(C)c2)C1=O` (stereo unspecified), the Potency was 12.6 µM (active).

With `CCCCN(CCCNC(=O)c1ccc(CS(=O)(=O)c2ccc(OC)cc2)o1)Cc1ccccc1`, the Potency was 5.01 µM (active).

In the case of `CCN(CC)S(=O)(=O)c1cc(NC(=O)C(C)OC(=O)c2[nH]c(C)c(C(C)=O)c2C)ccc1C` (stereo unspecified), the Potency was 1.78 µM (active).

In the case of `O=S(=O)(CC(CN1CCCCC1)N1CCCCC1)c1ccccc1` (stereo unspecified), the Potency was 7.94 µM (active).

As for `Cc1cc(NC(=O)CN2C(=O)NC(c3ccccc3)(c3ccc(C)c(C)c3)C2=O)no1` (stereo unspecified), the Potency is 11.2 µM (active).

Regarding `COc1ccc(Cl)cc1NC(=O)C(C)NC(c1ccccc1)c1ccccc1` (stereo unspecified), the Potency was 5.62 µM (active).

Consider `O=C(CSc1nc2nn(-c3ccccc3)c(=O)c-2c2n1CCCCC2)c1ccc(O)c(O)c1`, for which the Potency was 11.2 µM (active).

Consider `CN(Cc1ccccc1Cl)C(=O)C1CCC(=O)N(CCc2cccc(F)c2)C1` (stereo unspecified), for which the Potency is 7.94 µM (active).

On to `O=C(CCl)Nc1ccc(Sc2ccc(NC(=O)CCl)cc2)cc1`, for which the Potency is 2.51 µM (active).

Regarding `COc1ccc(C(=O)NC2CCCc3c2cnn3-c2cccc(C)c2C)o1` (stereo unspecified), the Potency is 12.6 µM (active).

Consider `Cc1ccc(-n2nnnc2Sc2nc([N+](=O)[O-])nn2C)cc1C`, for which the Potency is 3.16 µM (active).

As to `O=C(CN1C(=O)/C(=C/c2ccc(F)cc2)SC1=S)N1CCN(CCc2ccccn2)CC1`, the Potency was 15.8 µM (active).

On to `COc1ccccc1-n1c(=S)[nH]c2c(sc(=S)n2-c2ccc(C)cc2C)c1=O`, for which the Potency was 3.16 µM (active).

`CN(C(=O)COc1coc(CN2CCN(c3ccccc3)CC2)cc1=O)c1ccccc1`: the Potency was 10 µM (active).

Turning to `O=C(c1ccco1)N1CCN(C(=O)C2CCCc3c2[nH]c2ccc(Cl)cc32)CC1` (stereo unspecified), the Potency is 12.6 µM (active).

`Cc1ccc(-c2nnc(SCC(=O)N/N=C/c3cccs3)n2-c2ccc(C)cc2)cc1`: the Potency was 10 µM (active).

For `N#Cc1c(SCC(=O)Nc2ccc(C(F)(F)F)cc2)sc2c(O)cc(=O)[nH]c12`, the Potency was 0.0891 µM (active).

With `CCN(CC(=O)Nc1ccc(S(=O)(=O)N2CCOCC2)cc1)Cc1ccccc1`, the Potency is 10 µM (active).
